Over roughly 4,500 sequences, “median log2 fold change of GCK-ALFA target abundance (FLAG IP / Myc IP barcode read proportion)” has its median near 0.078; the lowest 2% begin near -0.6. This excerpt belongs to a sample that is enriched for the lowest values.

First the molecules themselves.
B1: GBRAP_52_5877 (protein)
chain: MLEEAVKLLEEAVKAKKEGKEKELKEILKKIVEEFSEETILAAVKKLAEKVLTKSLEEAEAFYETVELLSDILLEAGKSEEIASLMEAIAGATLYTVEQK
B2: GBRAP_11_2629 (protein)
chain: KKEILKKKAELAKKLAEKVEKLLKEGVDNEELLKEIEKLLKEIAELTEKYGTEADKSLVEVAKELFEEAKKDKENKEKYLKELLAAAKVLEGDYLLEIEE
B3: GBRAP_35_5618 (protein)
chain: MSDEELTDMLVDLIEDATAAVPDVSVETLAAIAASLSRAVRSLAEELAGNAENLRRLADAVEALRDAIERHHGDDPLAQETIAALTATAEEIRARAAASE
B4: GBRAP_160_4664 (protein)
chain: SEEIEKLLEEIRELLLETLDWTKDLDPASREALLRAAVGDVLQLLFENPLVTDEVEDYAEEVLEEMREYVLANPDLTDEEREALVDEVVDKIREKILEES
B5: GBRAP_11_2937 (protein)
chain: EKEKLKKAQELAKEAQELLKKIQKAGKLDEELLKKAQELLKKAAELAKELGLEEEQKDLELAQELLEEVQKAGKLDETKVAAAQALVFDVAHELEEKLEE
B6: GBRAP_52_6133 (protein)
chain: MREELREKVLELLELVKAGKLEEAKKRLLKIAKELSDEELREFAREFAEVVRELPPEDLDAAAELLELAEEALEEAGRPEELISLLIGEGARALYEVEQR
B7: GBRAP_11_2673 (protein)
chain: MKEKLLEAAELAEKAAKLVEELIKEGVDNEELLKELKKLLEELKKLAKEYLSKALQKDVEVAEELFKELLEDEENRLEYAEQLLAALRVLEGNLLLEADE
B8: GBRAP_52_6314 (protein)
chain: MSERMEELARRLLELMLAGDEEGARALIRELVKTLSEEELLLLAEELARLAKTLDAEGLDALARLLELIEDEMEEEGVDERIIAEIRGIIITAIYEAEQR

Chain of GABARAP, O95166 (O95166 whole entry, the tested form may be a part): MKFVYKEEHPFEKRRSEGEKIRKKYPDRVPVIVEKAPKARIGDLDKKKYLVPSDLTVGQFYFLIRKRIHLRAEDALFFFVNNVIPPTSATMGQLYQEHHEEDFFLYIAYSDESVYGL

The assay deals with GABARAP, O95166. The experiment in a line: median log2 fold change of GCK-ALFA target abundance (FLAG IP / Myc IP barcode read proportion) (log2 ratio); each designed protein is fused to an ALFA-tag nanobody in HEK293 cells to bring the named protein to FLAG-tagged glucokinase (GCK); Myc marks an untargeted standard; higher = target protein stabilised (more abundant). To be noted: target protein: 3xFLAG-MCP-GCK-ALFA reporter; HEK293 landing pad (RPLP). The method in brief:
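Sequencing of reverse-transcribed, amplified circular RNA barcodes from anti-FLAG and anti-Myc immunoprecipitates provided the readout for an ALFA-nanobody-fused binder library recombined into HEK293 landing-pad cells. Those cells were induced with 2 μg mL^−1 doxycycline, transfected with a plasmid expressing a FLAG-tagged target and a Myc-tagged standard, and lysed after 48 h. Target abundance is the per-binder median log2 ratio of FLAG to Myc barcode read proportions. Only barcodes at a proportion of ≥10^−7 in both replicates and binders with ≥3 barcodes per replicate were kept, with a 10^−6 pseudocount added before the two replicates were pooled.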
As for B1, the “median log2 fold change” value was found to be 0.168.

Consider B2, for which the “median log2 fold change” value turned out to be 0.182.

Take B3: the “median log2 fold change” value was -1.48.

B4: the “median log2 fold change” value was -0.406.

Consider B5, for which the “median log2 fold change” value worked out at 0.139.

For the molecule B6, the “median log2 fold change” value was determined as 0.086.

Turning to B7, the “median log2 fold change” value worked out at 0.0764.

Turning to B8, the “median log2 fold change” value was -0.236.
